# Out of some 310,000 compounds screened, about 14,000 (4.5%) showed an effect of 50% or more. The effect is printed as a negative number. The full list was thinned out, with strong results kept by preference.
# Target: human ether-à-go-go-related gene (hERG) potassium channel (human, UniProt Q12809)
# Assay: primary screen, population patch clamp on CHO cells stably expressing hERG; higher = less effect of the substance
# 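Also: peak tail current of the secondary pulse compared with the same well before compound.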
# Chain of human ether-à-go-go-related gene (hERG) potassium channel (Q12809 whole entry, looked up): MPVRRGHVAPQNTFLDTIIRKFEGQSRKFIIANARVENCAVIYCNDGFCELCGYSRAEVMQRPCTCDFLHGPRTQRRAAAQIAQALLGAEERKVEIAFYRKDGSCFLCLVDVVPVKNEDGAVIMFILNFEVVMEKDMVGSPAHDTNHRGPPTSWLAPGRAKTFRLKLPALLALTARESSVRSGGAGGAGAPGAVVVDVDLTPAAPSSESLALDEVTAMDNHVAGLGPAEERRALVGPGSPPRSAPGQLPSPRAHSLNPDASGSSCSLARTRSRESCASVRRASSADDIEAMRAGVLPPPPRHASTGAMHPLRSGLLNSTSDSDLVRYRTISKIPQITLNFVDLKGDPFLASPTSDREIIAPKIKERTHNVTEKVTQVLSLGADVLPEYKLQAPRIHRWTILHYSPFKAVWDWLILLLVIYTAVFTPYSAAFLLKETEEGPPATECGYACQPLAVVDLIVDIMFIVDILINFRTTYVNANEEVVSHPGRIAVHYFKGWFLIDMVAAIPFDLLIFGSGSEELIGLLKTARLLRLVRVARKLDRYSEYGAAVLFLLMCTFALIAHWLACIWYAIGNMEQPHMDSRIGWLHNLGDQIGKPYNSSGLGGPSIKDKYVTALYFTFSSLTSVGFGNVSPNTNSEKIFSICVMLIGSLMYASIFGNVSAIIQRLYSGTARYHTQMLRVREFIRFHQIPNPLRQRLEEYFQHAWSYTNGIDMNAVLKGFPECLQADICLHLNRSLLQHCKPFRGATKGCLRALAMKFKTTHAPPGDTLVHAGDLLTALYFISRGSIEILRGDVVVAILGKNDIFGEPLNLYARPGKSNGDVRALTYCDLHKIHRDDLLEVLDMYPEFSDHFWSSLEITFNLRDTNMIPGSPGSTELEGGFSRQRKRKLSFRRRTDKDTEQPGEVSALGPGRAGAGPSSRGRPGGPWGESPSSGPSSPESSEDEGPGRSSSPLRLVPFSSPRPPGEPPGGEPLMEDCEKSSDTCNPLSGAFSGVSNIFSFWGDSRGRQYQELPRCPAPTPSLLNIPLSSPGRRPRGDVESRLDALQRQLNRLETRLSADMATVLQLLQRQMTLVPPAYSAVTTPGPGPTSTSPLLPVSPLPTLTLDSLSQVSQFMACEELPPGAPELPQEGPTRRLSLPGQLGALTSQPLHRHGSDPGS
row,SMILES,"hERG current change (%, negative = inhibition) at 10uM"
1,CC1CCCCN1C(=O)CSc1nnc(-c2ccco2)o1 (centres unmarked),2.08%
2,COc1cc(/C=N/NC(=O)[C@H](Cc2c[nH]c3ccccc23)NC(=O)OCC(C)C)cc([N+](=O)[O-])c1O,10.3%
3,COc1ccc(/C=C/c2cc(C(F)(F)F)on2)cc1,16.4%
4,O=C(CSc1ccccc1)Nc1ccc(N2CCOCC2)c(F)c1,11.8%
5,CC(C)CC(=O)NC(=S)Nc1ccccc1C(=O)Nc1ccccc1,8.01%
6,Cc1cc(C)nc(SCc2nc3nc(C)cc(C)n3c2Br)n1,-22.6%
7,COc1ccc(C(c2nnnn2Cc2ccccc2)N2CCN(c3ccccc3)CC2)cc1.Cl (centres unmarked),-6.94%
8,COc1cc(OC)cc(C(=O)N2CCC(n3c(C)nc4cc(F)ccc43)CC2)c1,-59%
9,CCOC(=O)C1(CCCc2ccccc2)CCN(C(=O)c2cc(C)nc(C)n2)CC1,-16.4%
10,CS(=O)(=O)N(CC(=O)N1CCN(Cc2ccccc2)CC1)c1cccc([N+](=O)[O-])c1,-75.5%
11,O=[N+]([O-])c1ccc(N2CCN(S(=O)(=O)c3ccc(Cl)c(Cl)c3)CC2)cc1NCCN1CCOCC1,3.04%
12,CCCNc1c(NS(=O)(=O)c2ccc(C)c(C)c2)c(=O)oc2ccccc12,-30.6%
13,CN1CCN(c2ccc(S(=O)(=O)N3CCCCC3)cc2NC(=O)c2ccc3ccccc3c2)CC1,-40.4%
14,CC(C)(C)NC(=O)COC(=O)c1ccc(Cl)cc1O,18.8%
15,Cc1ccc(OCC(=O)N2CCN(S(=O)(=O)c3ccc(Cl)cc3)CC2)c([N+](=O)[O-])n1,-48.8%
16,O=C(CCc1nnc(-c2ccsc2)o1)NCc1ccccc1OC(F)(F)F,3.76%
17,CCCCOc1ccc(C(O)(CC)CCN2CCOCC2)cc1 (centres unmarked),-13.4%
18,Cc1nc2ccc([N+](=O)[O-])cc2c(=O)n1Cc1ccc(F)cc1,-26.2%
19,CCC(CC)c1nn2c(N)c(/C=C3\C=Nc4ccccc43)c(=O)nc2s1,0.567%
20,Cc1ccc(C(=O)Nc2ccccc2N2CCN(C(=O)C(C)C)CC2)cc1C,-18.7%
21,Cc1ccc(SC[C@H](c2ccccc2)N2CCN(CCc3ccccc3)CCC2=O)cc1,-74.7%
22,Cl.O=C(CN1CCN(C2CCCCC2)CC1)Nc1ccc(Br)cc1,-70%
23,COc1ccc(-n2c(C)cc(/C=C/c3nc(O)c([N+](=O)[O-])c(=O)[nH]3)c2C)cc1,3.06%
24,COc1cc(CNc2cc(C)ccc2C)cc(OC)c1OC,-4.46%
25,COc1cc(CNCCO)ccc1OCCc1ccccc1,6.61%
26,O=C(Nc1ccc(Oc2cccnc2)cc1)C1CCN(Cc2ccccc2)CC1,-75.1%
27,O=C(NCCCN1CCCCC1)C1CCCN(c2ncnc3c2nc2n3CCCCC2)C1 (centres unmarked),1.8%

row,SMILES,"hERG current change (%, negative = inhibition) at 10uM"
1,CCOC(=O)c1ccc(N2C(=O)c3n[nH]c(C)c3C2c2ccco2)cc1 (centres unmarked),-5.29%
2,Brc1cc(Br)c2ncnc(N3CCCCC3)c2c1,-11.8%
3,COc1ccc(N2CCN(C(=O)c3ccc(CNS(=O)(=O)c4ccc(C)cc4)cc3)CC2)cc1,13.9%
4,Brc1nnc2n1-c1ccccc1Sc1ccccc1-2,-71.8%
5,CC(=O)N1CCN(C(=O)c2cc3ccccc3o2)CC1,20.1%
6,CCC1CCCCN1C(=O)CSc1nc2ccsc2c(=O)n1Cc1ccccc1 (centres unmarked),-78.3%
7,COc1ccc(-n2c(=O)[nH]cc(C(=O)N3CCc4ccccc43)c2=O)cc1,16.2%
8,CCC(C(=O)NC1CCCC1)N(C(=O)c1snc(C(N)=O)c1N)c1ccc(OC)c(OC)c1 (centres unmarked),15.5%
9,CCOc1cccc(CN2CCCC(C(=O)Nc3ccc(-c4ccn[nH]4)cc3)C2)c1O (centres unmarked),-29.5%
10,O=C(NNc1nc2c(F)cc(F)cc2s1)c1ccccc1,8.87%
11,CSc1ccc(C(=O)C2CCCN(C(=O)CCCn3cncn3)C2)cc1 (centres unmarked),-40.5%
12,Cc1ccccc1C(=O)N1CCC(C(=O)NC(C)c2ccc(-n3ccnc3)cc2)CC1 (centres unmarked),-23%
13,CC(C)CCn1c(=O)c2ccccc2n2c(CCC(=O)NCC3CCCO3)nnc12 (centres unmarked),-1.79%
14,N#CCCn1cc(C(=O)Nc2ccc(F)cc2)c(-c2ccc([N+](=O)[O-])cc2)n1,-57.1%
15,O=C1Nc2ccc(Br)cc2C1(O)Cc1ccncc1 (centres unmarked),-2.45%
16,Cc1cc(C)c(NC(=O)Cn2cc3c(n2)CCCC3)c(C)c1,10.4%
17,COC(=O)c1cc(C(=O)c2ccc(Cl)cc2Cl)cn1C,-16.4%
18,Cc1cc(NC(=O)CN2C(=O)NC(c3ccccc3)(c3ccc(C)c(C)c3)C2=O)no1 (centres unmarked),-48.5%
19,Cc1cccc(OCC(=O)Nc2ccc3c(c2)nc(CCN2CCN(c4ccccn4)CC2)n3C)c1,-79.5%
20,CCCCOCCCn1c(N)c(C(=O)OC(C)COC)c2nc3ccccc3nc21 (centres unmarked),-9.66%
21,CC1=C(C(=O)OCc2ccccc2)C(c2ccsc2)C(C#N)=C(N)O1 (centres unmarked),-6.93%
22,CCOC(=O)C1(CCCc2ccccc2)CCN(C(=O)COC)CC1,-25.9%
23,O=C(NC1CCCCCC1)C1c2ccccc2C(=O)N1Cc1cccnc1 (centres unmarked),-3.16%
24,NC(=O)CCN(C1CCCCC1)S(=O)(=O)c1cccc2nsnc12,10.5%
25,C/C(=N/NC(=O)CN1CCN(Cc2ccccc2)CC1)c1ccc([N+](=O)[O-])cc1,-76.5%
26,COc1ccc(-c2noc(N3CCC(C(=O)NCc4ccccc4Cl)CC3)n2)cc1,-11.9%

# Source: paper PMC4336329 (PLoS ONE, 2015)
